± gives the standard deviation.
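Further: 1 nM active piRISC with 0.1 nM target library at 33 °C single turnover.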

The experiment has as its system MILI (PIWIL2) piRISC loaded with L1MC piRNA (26 nt). The experiment can be described thus: pre-steady-state target cleavage rate (min^-1); guide: L1MC piRNA 5'p-UAACUAAAUACUAUGCAAGCUGUAGG; MIWI and MILI are mouse PIWI proteins and EfPiwi is from a freshwater sponge; tags in brackets are library labels; higher = faster piRNA-guided slicing of the target. Conditions: auxiliary factor: none (no GTSF1). In short, it runs like this: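 A burst-and-steady-state fit was used to obtain the pre-steady-state cleavage rate. The input data were sequencing reads of uncleaved targets, normalised to depth and to weakly complementary targets, from a […] transcribed, DNA-blocked target RNA library mixed with 1 nM active affinity-purified piRISC holding one synthetic guide, with or without 500 nM GTSF1 partner protein, in HEPES–potassium acetate buffer at 33 °C for 0–8 or 0–960 min. Three trials were pooled and k3 was capped at 0.0001 min^-1.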
Consider UCCUGGAUGACCUUGCAUAGUAUUAAGUUA, for which the “pre-steady-state target cleavage rate” value was 0.00338 ± 0.0027.
The value for UCCUGGAUCAGCUUGGUUAGUAUUUAGUUA was 0.0137 ± 0.0033.
The result for UCCUGGAUGUCGAUGGAUAGUAUUUAGUUA reads 0.00383 ± 0.0027; that for UCCUGGAUGUCCUUGCAUUGUAUAUAGUUA, 0.00438 ± 0.0024; that for UCCUGGAUGUCCAUGCAUAGUUUUUAGUUA, 0.00362 ± 0.0023.
The result for UCCUGGUACUGCUUGCAUAGUAUUUUGUUA reads 0.00457 ± 0.0034; that for UCCUGGAUCAGCUUGCAUAGUGAUUUAGUUA, 0.00404 ± 0.0022.
On to UCCUGGUACAGACUUGCAUAGUAUUUAGUUA, for which the “pre-steady-state target cleavage rate” value turned out to be 0.00755 ± 0.0044.
The value for UCCUGGAUGUCCUUGCAUAGAUUUUAGUUA was 0.00402 ± 0.0018; that for UCCUGGAUGUGCUAGCAUAGAAUUUAGUUA was 0.00267 ± 0.0022; that for UCCUGCUACAGCUUGCAUUCUAUUUAGUUA was 0.00339 ± 0.0024.
The value for UCCUGGUACAGGAAGCAUAGUAUUUAGUAA was 0.00332 ± 0.0019; that for UCCUCCUACGGCUUGCAUAGUAUUUAGUUA was 0.0137 ± 0.004.
The result for UCCUGGUACAGCUUGGAUAGUAUUAAGUUA reads 0.00474 ± 0.0033.
Consider UCCUGGAUGUCGAUGCAUAGUAUUUAGGUUA, for which the “pre-steady-state target cleavage rate” value came to 0.00466 ± 0.0031.
With UCCUGGAUGUCGAUGCAUAGUAUCUUAGUUA, the “pre-steady-state target cleavage rate” value was 0.00487 ± 0.0024.
The value for UCCUGCUACAGCUUGCAUUGUUUUUAGUUA was 0.00289 ± 0.0028.
Consider UCCUGGAUGUGCUUGCAAAGUUUUUAGUUA, for which the “pre-steady-state target cleavage rate” value came to 0.0065 ± 0.0023.
The value for UCCUGGAUGUGCUUCCUUAGUAUUUAGUUA was 0.00557 ± 0.0022; that for UCCUGGAUGUCGUUGCAUCGUAUUUAGUUA was 0.00872 ± 0.0025; that for UCCUGGAUGUCGUUGCAUAGUCAUUUAGUUA was 0.00434 ± 0.0028.
The result for UCCUGGAUGUCGUUGCAUAGUAUUUAAGUUA reads 0.00676 ± 0.0028; that for UCCUGGAACAGCUUGCUUAGUUUUUAGUUA, 0.00375 ± 0.0024.
The result for UCCUGGAUGUCGAUGCAUAGUGUUUAGUUA reads 0.0049 ± 0.0026; that for UCCUGGAUCAGCUUGCAAAGUAUAUAGUUA, 0.00771 ± 0.0027.
For UCCUGGAUCAGCUUGCAAAGUAUUUUGUUA, the “pre-steady-state target cleavage rate” value amounted to 0.00456 ± 0.0025.
The value for UCCUGGAACAGCUUGCAUUGUUUUUAGUUA was 0.00334 ± 0.0023; that for UCCUGGAUGUGCUUGGAUAGUAUUUAGUUA was 0.00702 ± 0.0024; that for UCCUGGAUGUCGAUGCAUAGUAUCUAGUUA was 0.00396 ± 0.0023.
The result for UCCUGCUACAGCUUGCAUUGUAAUUAGUUA reads 0.00494 ± 0.0018; that for UCCUGGAUGUCGUUGCAUAGUAUUAUAGUUA, 0.00429 ± 0.0034; that for UCCUCCUACAGCUUCGUUAGUAUUUAGUUA, 0.00396 ± 0.0017.
With UCCUGGAUCAGCUUGCAUAGUAUUAACUUA, the “pre-steady-state target cleavage rate” value stood at 0.00289 ± 0.0028.
For the sequence UCCUGGAUGUCCUUGCAUAGUAUAUAGUUA, the “pre-steady-state target cleavage rate” value came out at 0.00505 ± 0.0026.
The result for UCCUGCUAGUGCUUGCAUAGUAUUUAGUUA reads 0.00303 ± 0.0022; that for UCCUGGAUGUCGUUGCAUAGUAUCUUAGUUA, 0.00848 ± 0.0026; that for UCCUGGAUGUCGAACGAGAGUAUUUAGUUA, less than 0.0001.
The result for UCCUGGAUGUCCUAGCAUAGUAUUUAGUUA reads 0.00379 ± 0.002.
The result for UCCUGGUACAGCUUGCAAUGUAUUUAGUUA reads 0.0121 ± 0.0029; that for UCCUGGAUGUCGUUGCAUAGUAUUUAGUAUA, 0.00811 ± 0.0035.

The values above are taken from the supplement of paper PMC10338343.
